Screens deposited in PubChem BioAssay by The Scripps Research Institute Molecular Screening Center.
TEAD-YAP block: TEAD-YAP interaction inhibition, primary screen, TEAD-YAP interaction inhibitor project, luminescence, HEK-TIYL cells; TEAD-Gal4/YAP UAS-luciferase luminescence; inhibition, % at 9.12 µM; 640,000 compounds, 1.4% hits; in the data active means inhibition above about 32%;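 further: 0% = median of test compound wells and 100% = reference inhibitor wells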
MITF primary: MITF inhibitors, primary screen, biochemical, AlphaScreen, human; Microphthalmia-associated transcription factor (Homo sapiens), O75030; AlphaScreen MITF homodimerization, bead proximity signal; inhibition, % at 2.6 µM; 650,000 compounds, 0.91% hits; in the data active means inhibition above about 50%;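 further: 0% = vehicle wells with protein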
GPR151 activ: activators of human GPR151, primary screen, cell-based, PathHunter beta-arrestin, luminescence. G-protein coupled receptor 151 (Homo sapiens), Q8TDV0. PathHunter beta-arrestin GPR151 cells. activation, % at 11.2 µM. 650,000 compounds, 1% hits. AID 1508602, 2020; in the data active means activation above about 4.9%;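 further: 0% = median of compound wells and 100% = cells with positive control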
FBW7 activator: FBW7 E3 ligase activators, primary screen, biochemical, AlphaScreen, human | AID 1259310, 2017 | F-box/WD repeat-containing protein 7 (Homo sapiens), Q969H0 | 650,000 compounds, 0.13% hits | AlphaScreen FBW7–phospho-cyclin E peptide binding, activator screen | normalized activity (activation), % at 26.1 µM; in the data active means normalized activity above about 1.9%;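 further: purified mutant Fbw7 with reduced substrate affinity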
GPR151 confirm: GPR151 activators, triplicate retest, confirmation, cell-based, PathHunter beta-arrestin, luminescence | shares compounds with GPR151 activ | GPR151 PathHunter beta-arrestin cells, 90 min; % of EA-reagent control over plate median | activation, % at 11.2 µM | 6,700 tested, under 10 active | AID 1508609, 2020;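 active means mean percent activation across replicates above the confirmation screen cutoff of 4.91%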
GPR119 ag: GPR119 activators in beta-arrestin cells, counter-screen for GPR151 activator project, cell-based, PathHunter beta-arrestin, luminescence, triplicate; activation, % at 11.2 µM; 90 min; 0 = compound-well median, 100 = enzyme-acceptor control; shares compounds with GPR151 activ; 6,700 compounds, 0.3% hits;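 active means mean percent activation in the counterscreen above 29.09%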;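 further: counterscreen on off-target GPR119 to flag nonselective hits from the GPR151 activator screen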
Target sequence (Q8TDV5 whole entry, looked up): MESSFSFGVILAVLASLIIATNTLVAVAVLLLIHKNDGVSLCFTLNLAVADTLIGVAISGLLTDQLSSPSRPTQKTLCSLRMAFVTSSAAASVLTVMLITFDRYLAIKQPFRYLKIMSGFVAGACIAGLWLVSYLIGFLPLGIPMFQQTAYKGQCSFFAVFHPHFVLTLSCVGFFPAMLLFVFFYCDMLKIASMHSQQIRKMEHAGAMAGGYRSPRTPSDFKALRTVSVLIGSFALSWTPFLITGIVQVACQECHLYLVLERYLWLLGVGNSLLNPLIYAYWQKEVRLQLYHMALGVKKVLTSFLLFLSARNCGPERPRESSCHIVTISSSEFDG
Numbers without * were called inactive; / = not tested or not shown; ! = repeats disagree. An excerpt weighted towards active compounds, which were near 3.5% of everything screened.

SMILES	TEAD-YAP block	MITF primary	GPR151 activ	FBW7 activator	GPR151 confirm	GPR119 ag
COc1cccc(/C=N/NC(=O)C(=O)N/N=C/c2cccc(OC)c2O)c1O	13	-205	0	-1	/	/
Cc1cccc2cc(C#N)c(NCCNC(=O)CC(C)(C)C)nc12	-3	-10	3	0	/	/
COc1ccccc1CNC(=O)c1nn(C)c2c1COc1ccccc1-2	-15	8	0	0	/	/
O=C(CSCc1ccccc1)N1CCC(Cc2ccccc2)CC1	-43	6	6.0*	1	0	1
COCCCNC(=O)C1CCC(=O)N1C1CCCCC1 (stereo not given)	-8	-10	0	0	/	/
O=C(Nc1cccc([N+](=O)[O-])c1)c1cccc(S(=O)(=O)Nc2cccc(F)c2)c1	16	-16	0	0	/	/
CC1=C(C(=O)N2CCOCC2)C(c2ccc(Cl)cc2)NC(=S)N1 (stereo not given)	-4	-11	0	0	/	/
O=C(c1ccc2c(=O)n(CCc3ccccc3)c(=S)[nH]c2c1)N1CCN(c2ccccc2)CC1	-2	-4	6.3*	0	0	13
O=C(O)CCC/C=C\C[C@@H]1[C@@H](/C=C/[C@@H](O)C2Cc3ccccc3C2)[C@@H](F)C[C@@H]1O	/	6	5.0*	/	-1	2
CCc1cccc(NC(=O)/C=C/C(=O)O)c1	-1	-5	5.2*	0	0	-5
COc1ccc(C2N(c3ccc4c(c3)OCO4)C(=O)C2(F)F)cc1OC (stereo not given)	-1	9	1	0	/	/
O=c1c2ncccc2n(Cc2cccc3ccccc23)c(=O)n1Cc1ccccn1	0	18	-1	0	/	/
CCOC(=O)N1CCC(NCCNC(=O)c2ccc(Cl)cc2)CC1	17	33	12*	0	0	4
O=C1CCCN1CCCNc1nc(NC2CCN(Cc3ccccc3)CC2)nc2c1ncn2CCN1CCCC1=O	2	-2	1	0	/	/
Cc1ccc2nc(C)cc(SCC(=O)N/N=C/c3ccc(O)cc3)c2c1	-7	2	0	0	/	/
CCN(CC)c1ccc(NC(=O)/C=C\C(=O)O)cc1	11	34	16*	0	-1	-7
N#Cc1c(NCCNC(=O)c2ccco2)nc(-c2ccccc2)c2c1CCCC2	3	1	0	0	/	/
CC1=C(C(=O)OCC(C)C)C(c2ccc3c(c2)OCO3)NC(=O)N1 (stereo not given)	-2	11	5.9*	0	0	5
O=C(CC(=O)c1ccccc1O)c1ccc(Br)cc1	-30	-9	5.4*	0	-1	-8
COc1cc(CN2CCCCC2)c([N+](=O)[O-])cc1OC	6	-7	0	0	/	/
CCOC(=O)c1c(NC(=O)CSc2nnc(CNC(=O)c3ccccc3OC)n2-c2ccc([N+](=O)[O-])cc2)sc2c1CCCCC2	-8	8	-1	0	/	/
COc1ccc(C(=O)NCCN(C)C)cc1	8	-2	-1	0	/	/
c1ccc(CN2CCC(Nc3nc(Nc4ccccc4)nc4c3ncn4-c3ccsc3)CC2)cc1	8	8	-1	0	/	/
COc1cccc(C(=O)NCCCc2ccc(N(C)C)cc2)c1OC	-18	2	5.3*	0	-1	-5
CC(=O)c1ccc2c(c1)[C@@H]1C=CC[C@@H]1[C@H](c1ccncc1)N2	-51	6	0	-1	/	/
SMILES	TEAD-YAP block	MITF primary	GPR151 activ	FBW7 activator	GPR151 confirm	GPR119 ag
O=[N+]([O-])C1=C(Nc2ccc(Cl)c(Cl)c2)CS(=O)(=O)C1	5	-5	-1	0	/	/
CCOC(=O)c1c(NC(=O)CNCC(O)CO)sc(C)c1C (stereo not given)	-16	-11	5.3*	0	1	5
O=C(Cc1cccc2ccccc12)Nc1nnc(-c2ccc3c(c2)OCCO3)o1	1	6	0	0	/	/
CC(C)N(C(=O)C[n+]1cccc(/C=N/O)c1)C(C)C	-5	6	1	0	/	/
CCOC(=O)COc1ccc2c(=O)c(-c3ccc(OC)cc3)c(C)oc2c1	3	-5	3	0	/	/
Cc1cccc(CN2CCN(Cc3nc(-c4ccc(F)cc4)cs3)CC2CCO)n1 (stereo not given)	1	-9	10*	0	1	5
CCS(=O)(=O)N1CCN(Cc2cc(OC)c(OC)cc2OC)CC1	6	37	2	0	/	/
COc1ccc(C2(O)CN(c3cc(OC)ccc3OC)C3=[N+]2CCCS3)cc1 (stereo not given)	-1	15	-1	0	/	/
Cc1cc(C)cc(NS(=O)(=O)c2cc(C(N)=O)ccc2C)c1	7	14	13*	0	0	8
O=S(=O)(c1ccc(Nc2nc3ccccc3n3nnnc23)cc1)N1CCOCC1	-19	4	5.1*	0	0	0
Cc1cccc(NC(=O)CN(c2ccc(Br)c(C)c2)S(C)(=O)=O)c1	3	11	10*	0	0	-4
CC(C)C(NC(=O)c1ccccc1F)C(=O)OCC(=O)c1ccc(F)cc1 (stereo not given)	-9	2	9.3*	0	-1	0
COC(=O)c1c(NC(=O)CCCOc2ccc(C(C)(C)C)cc2)sc2c1CCC2	-5	6	3	0	/	/
COc1cccc(CCC(=O)N2CCCC(N3CCC(CO)CC3)C2)c1 (stereo not given)	10	12	8.1*	0	0	-10
COC(=O)CSc1nc(-c2cccs2)cc(C(F)(F)F)c1C#N	-16	8	-1	0	/	/
Cc1cc(C)cc(Oc2coc3c(CN4CCC(C)CC4)c(O)ccc3c2=O)c1	3	-5	1	0	/	/
Cc1cc(NC(=O)C(C)(C)C)ccc1Br	0	-7	2	0	/	/
Cc1ccc(CSc2nc3[nH]ncc3c(=O)n2-c2cccc(C)c2)cc1	-10	4	9.0*	0	0	10
CC1=CC2=NC(=O)/C(=C\c3ccc(-c4cccc(Cl)c4)o3)C(=N)N2O1	7	-1	5.9*	0	0	11
CCOc1ccccc1C(=O)NNC(=O)CCC(=O)O	1	1	2	0	/	/
CCOc1ccccc1NS(=O)(=O)c1ccc(OC)c(Cl)c1	2	-5	5.5*	0	-1	-4
COc1ccc(C2CC(=O)Nc3cc4c(cc32)OCO4)cc1O (stereo not given)	2	17	0	0	/	/
